# Assay results published in PubChem BioAssay (NCATS).
# Records with an inconclusive call do not appear. Unmarked numbers belong to inactive results. The source made the active and inactive calls. Calls come from the whole dose curve; as a rule, active = well fitted inhibition curve with a large enough effect; inconclusive = small, poorly fitted or top-dose-only effect; inactive = flat fitted curve, though single readings scatter. Peptide text beside a SMILES is read from it.
# Tested on: CP265
# Assay: qHTS profiling for inhibitors of Plasmodium falciparum proliferation (AID 504749); note: nearly all actives have a fitted effect of over 60% in size;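 for activity, negative = inhibition: 0% = DMSO vehicle and full inhibition = artemisinin control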
# Details: P. falciparum in erythrocytes, SYBR Green DNA, 72 h; series mostly up to 12.8 µM; activity, negative = inhibition: at the top concentration
# Outline: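 Infected RBCs, 0.3% parasitemia/2.5% Hct final; cpd 72 h, 37 C, 5% CO2; lysis buffer with saponin/triton/SYBR Green I, o/n RT dark; FI 485/535; norm. to artemisinin (0.29 uM) and DMSO.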
# Potency is the fitted concentration of half-maximal effect.
SMILES,"activity, negative = inhibition",Potency
CCC(C)C(=O)OC1CCC=C2C=CC(C)C(CCC3CC(O)CC(=O)O3)[C@@H]21 (stereo not given in full),-4.14% [at 28.7 µM],
C[C@]1(c2ccccc2)OC(C(=O)O)=CC1=O,6.72% [at 28.7 µM],
OCC1OC([S-])[C@H](O)C(O)C1O.[Au+] (stereo not given in full),-3.04% [at 28.7 µM],
COC(=O)N/N=C/C1=C[N+](=O)c2ccccc2[N+]1=O,1.02% [at 28.7 µM],
CN1CC(=O)N=C1N,-7.2% [at 28.7 µM],
CNC1CC(N)[C@H](O)[C@@H](O[C@@H]2OC(CO)C3OC4(OC(C(N)CO)C(O)C(O)C4O)O[C@@H]3[C@H]2O)C1O (stereo not given in full),-1.06% [at 28.7 µM],
COC1C=CO[C@@]2(C)Oc3c(C)c(O)c4c(O)c(c(C=NN5CCN(C)CC5)c(O)c4c3C2=O)NC(=O)/C(C)=C\C=CC(C)C(O)[C@@H](C)C(O)C(C)[C@H](OC(C)=O)C1C (stereo not given in full),,5010 nM (active)
CC(=O)N[C@@H]1C(O)OC(CO)C(O)C1O (stereo not given in full),-9.38% [at 28.7 µM],
CCC(CCC(C)C1CCC2C3CC=C4CC(O)CC[C@@]4(C)C3CC[C@@]12C)C(C)C (stereo not given in full),5.03% [at 28.7 µM],
O=C1OC(CO)C(O)C(O)C1O (stereo not given),2.8% [at 28.7 µM],
COc1ccc(CC(N)C(=O)NC2C(CO)OC(n3cnc4c(N(C)C)ncnc43)C2O)cc1 (stereo not given),,891 nM (active)
CCCC(=O)O[C@]1(C(=O)CO)CCC2[C@@H]3CCC4=CC(=O)CC[C@]4(C)C3C(O)C[C@]21C (stereo not given in full),8.37% [at 28.7 µM],
COC(=O)C(Cc1ccccc1)NC(=O)C(N)CC(=O)O (stereo not drawn) (H-Asp-Phe-OMe; configuration not given here),-10.5% [at 28.7 µM],
CC[C@@]12CCCN3CCc4c(n(c5ccccc45)[C@](O)(C(=O)OC)C1)C32 (stereo not given in full),-7.49% [at 28.7 µM],
CC1(C)SC2C(N3C(=O)C(c4ccccc4)NC3(C)C)C(=O)N2C1C(=O)O (stereo not given),4.18% [at 28.7 µM],
